Test [1] can be described thus: small molecules captured by biotinylated probe aFSTL3 – biochemical, small-molecule microarray, fluorescence 635/667, stem cell growth factor project, primary screen (AID 1064).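 Further: measures binding of the biotinylated anti-FSTL3 antibody to printed compounds.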 The settings on record: higher = more signal.
Test [2] is described as follows: binders from COS7 lysate, DM2A8 probe, primary screen, torsin A project, cell lysate, small-molecule microarray, fluorescence 635/667 (AID 1065). The settings on record: higher = more signal, COS7 lysate expressing mutant human TOR1A.
Test [3] can be described thus: small molecules captured by biotinylated probe aFGF2 – biochemical, small-molecule microarray, fluorescence 635/667, stem cell growth factor project, primary screen (AID 1067).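 Further: measures binding of biotinylated aFGF2 protein to printed compounds on slides; z-score merges feature fluorescence and signal-to-noise across triplicate slides.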 The settings on record: higher = more signal.
Test [4] is described as follows: small molecules captured by biotinylated probe aFGF10 – biochemical, small-molecule microarray, fluorescence 635/667, stem cell growth factor project, primary screen (AID 1071).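 Further: score merges 667 nm spot intensity and signal to noise from triplicate slides.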 As to conditions: higher = more signal.
Test [5] has as its target Neurogenic locus notch homolog protein 2 (Homo sapiens) (UniProt Q04721). In words: small molecules binding Notch2 protein – biochemical, small-molecule microarray, 635 nm fluorescence, stem cell growth factors, primary screen (AID 1073). The settings on record: higher = more signal.
Test [6] concerns the target Pro-neuregulin-1, membrane-bound isoform (Homo sapiens) (UniProt Q02297). The test is described as follows: small molecules binding neuregulin-1 protein – biochemical, small-molecule microarray, fluorescence 635/667, psychiatric disease protein project, primary screen (AID 1075).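 Further: score combines 667 nm spot fluorescence with signal to noise.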 The settings on record: NRG1 binding, 635 nm fluorescence, higher = more signal.
Test [7] relates to Neuregulin-1 EGF-like domain. In words: small molecules binding NRG1 EGF domain – biochemical, small-molecule microarray, 635 nm fluorescence, primary screen (AID 1081).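 Further: binding of the protein to compounds printed on small-molecule microarray slides.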 As to conditions: higher = more signal.
The nature of test [8]: FRG1 expression reporter modulators in myotubes – cell-based, C2C12 myotubes, firefly/Renilla luciferase, luminescence, FRG1 inhibition for FSHD, primary screen (AID 1084). The settings on record: FRG1 promoter luciferase, higher = more signal, called active from +8 up or from −8 down.
Test [9] is described as follows: small molecules captured by biotinylated probe aFST – biochemical, small-molecule microarray, fluorescence 635/667, stem cell growth factor project, primary screen (AID 1086).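 Further: score merges 667 nm fluorescence with signal-to-noise of each printed compound spot.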 The settings on record: higher = more signal.
Test [10] in a line: binders of probe aHhip on microarray, primary screen, stem cell growth factor project, biochemical, small-molecule microarray, fluorescence 635/667 (AID 1087).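 Further: score merges spot fluorescence at 667nm with spot signal to noise ratio.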 As to conditions: higher = more signal.
Test [11] concerns PRMT1 (protein arginine N-methyltransferase 1). In words: small molecules binding arginine methyltransferase PRMT1 – biochemical, small-molecule microarray, 635 nm fluorescence, primary screen (AID 1088).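 Further: binding of Prmt1 protein to compounds spotted on small-molecule microarray slides.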 As to conditions: higher = more signal.
Test [12] can be described thus: growth effects on S. cerevisiae YJM789 – YJM789 clinical isolate, OD600, 24 h, basal, primary screen (AID 1089).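 Further: growth of clinical yeast isolate S. cerevisiae YJM 789 seeded 1000 cells per well; test concentration not given here.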 The settings on record: higher = more signal, called active from +8 up or from −8 down.
A short description of test [13]: S. pombe growth modifiers, basal conditions – strain 972, OD600, 24 h, no modulator, primary screen (AID 1090).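 Further: basal condition with compound alone and no growth modifier present; test concentration not given here.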 As to conditions: S. pombe 972 growth, higher = more signal, called active from +8 up or from −8 down.
The nature of test [14]: budding yeast growth modifiers under rapamycin – strain BY4716, OD600, 96 h, primary screen (AID 1091). Further: test concentration not given here. The settings on record: S. cerevisiae BY4716 + rapamycin, higher = more signal, called active from +8 up or from −8 down.
Test [15] deals with Torsin-1A-interacting protein 2 (Homo sapiens) (UniProt Q8NFQ8). The test is described as follows: small molecules binding lysate-expressed LULL1 – cell lysate, human LULL1 lysate, 635/667 nm fluorescence, primary screen (AID 1092).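 Further: score merges per-feature 667 nm fluorescence with signal-to-noise.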 As to conditions: small-molecule microarray, hLULL1 lysate binding, 635 nm fluorescence; higher = more signal.
Sequence of Torsin-1A-interacting protein 2 (Homo sapiens) (Q8NFQ8 whole entry, looked up): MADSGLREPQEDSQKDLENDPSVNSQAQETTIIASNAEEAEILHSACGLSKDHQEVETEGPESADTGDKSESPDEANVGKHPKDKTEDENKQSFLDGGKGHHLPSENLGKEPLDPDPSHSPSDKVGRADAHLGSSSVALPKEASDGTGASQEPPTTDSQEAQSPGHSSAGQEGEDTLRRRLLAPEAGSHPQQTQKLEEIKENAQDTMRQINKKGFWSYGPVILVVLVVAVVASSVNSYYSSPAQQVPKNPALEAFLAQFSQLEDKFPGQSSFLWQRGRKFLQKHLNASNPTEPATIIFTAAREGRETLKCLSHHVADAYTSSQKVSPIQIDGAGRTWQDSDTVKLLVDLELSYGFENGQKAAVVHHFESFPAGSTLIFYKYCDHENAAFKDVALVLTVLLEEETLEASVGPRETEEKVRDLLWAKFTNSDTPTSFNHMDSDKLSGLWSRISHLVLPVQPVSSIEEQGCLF
A short description of test [16]: optical density change of DRC41 E. coli – strain DRC41, OD650, 24 h, E. coli filamentation project, primary screen (AID 1093).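 Further: MC1000 strain lacking acrAB efflux and sulA so SOS filamentation is blocked; test concentration not given here.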 As to conditions: E. coli DRC41 growth, higher = more signal, called active from +8 up or from −8 down.
Test [17] can be described thus: probe aLefty2 binding to arrayed compounds – biochemical, biotinylated probe, 635/667 nm fluorescence, primary screen (AID 1094).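 Further: score merges spot fluorescence near 667 nm with spot signal-to-noise ratio.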 The settings on record: small-molecule microarray, higher = more signal.
The test system of test [18] is Noggin (protein binding on small-molecule microarray). In words: small molecules binding Noggin protein – biochemical, 635/667 nm fluorescence, primary screen (AID 1095).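 Further: score merges 667 nm feature fluorescence with signal to noise over triplicate slides.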 The settings on record: 635 nm fluorescence, higher = more signal.
The target of test [19] is Neurogenic locus notch homolog protein 3 (Homo sapiens) (UniProt Q9UM47). In words: small molecules binding NOTCH3 protein – biochemical, 635/667 nm fluorescence, primary screen (AID 1096). The settings on record: small-molecule microarray, 635 nm fluorescence, higher = more signal.
Sequence of Neurogenic locus notch homolog protein 3 (Homo sapiens) (Q9UM47 whole entry, looked up): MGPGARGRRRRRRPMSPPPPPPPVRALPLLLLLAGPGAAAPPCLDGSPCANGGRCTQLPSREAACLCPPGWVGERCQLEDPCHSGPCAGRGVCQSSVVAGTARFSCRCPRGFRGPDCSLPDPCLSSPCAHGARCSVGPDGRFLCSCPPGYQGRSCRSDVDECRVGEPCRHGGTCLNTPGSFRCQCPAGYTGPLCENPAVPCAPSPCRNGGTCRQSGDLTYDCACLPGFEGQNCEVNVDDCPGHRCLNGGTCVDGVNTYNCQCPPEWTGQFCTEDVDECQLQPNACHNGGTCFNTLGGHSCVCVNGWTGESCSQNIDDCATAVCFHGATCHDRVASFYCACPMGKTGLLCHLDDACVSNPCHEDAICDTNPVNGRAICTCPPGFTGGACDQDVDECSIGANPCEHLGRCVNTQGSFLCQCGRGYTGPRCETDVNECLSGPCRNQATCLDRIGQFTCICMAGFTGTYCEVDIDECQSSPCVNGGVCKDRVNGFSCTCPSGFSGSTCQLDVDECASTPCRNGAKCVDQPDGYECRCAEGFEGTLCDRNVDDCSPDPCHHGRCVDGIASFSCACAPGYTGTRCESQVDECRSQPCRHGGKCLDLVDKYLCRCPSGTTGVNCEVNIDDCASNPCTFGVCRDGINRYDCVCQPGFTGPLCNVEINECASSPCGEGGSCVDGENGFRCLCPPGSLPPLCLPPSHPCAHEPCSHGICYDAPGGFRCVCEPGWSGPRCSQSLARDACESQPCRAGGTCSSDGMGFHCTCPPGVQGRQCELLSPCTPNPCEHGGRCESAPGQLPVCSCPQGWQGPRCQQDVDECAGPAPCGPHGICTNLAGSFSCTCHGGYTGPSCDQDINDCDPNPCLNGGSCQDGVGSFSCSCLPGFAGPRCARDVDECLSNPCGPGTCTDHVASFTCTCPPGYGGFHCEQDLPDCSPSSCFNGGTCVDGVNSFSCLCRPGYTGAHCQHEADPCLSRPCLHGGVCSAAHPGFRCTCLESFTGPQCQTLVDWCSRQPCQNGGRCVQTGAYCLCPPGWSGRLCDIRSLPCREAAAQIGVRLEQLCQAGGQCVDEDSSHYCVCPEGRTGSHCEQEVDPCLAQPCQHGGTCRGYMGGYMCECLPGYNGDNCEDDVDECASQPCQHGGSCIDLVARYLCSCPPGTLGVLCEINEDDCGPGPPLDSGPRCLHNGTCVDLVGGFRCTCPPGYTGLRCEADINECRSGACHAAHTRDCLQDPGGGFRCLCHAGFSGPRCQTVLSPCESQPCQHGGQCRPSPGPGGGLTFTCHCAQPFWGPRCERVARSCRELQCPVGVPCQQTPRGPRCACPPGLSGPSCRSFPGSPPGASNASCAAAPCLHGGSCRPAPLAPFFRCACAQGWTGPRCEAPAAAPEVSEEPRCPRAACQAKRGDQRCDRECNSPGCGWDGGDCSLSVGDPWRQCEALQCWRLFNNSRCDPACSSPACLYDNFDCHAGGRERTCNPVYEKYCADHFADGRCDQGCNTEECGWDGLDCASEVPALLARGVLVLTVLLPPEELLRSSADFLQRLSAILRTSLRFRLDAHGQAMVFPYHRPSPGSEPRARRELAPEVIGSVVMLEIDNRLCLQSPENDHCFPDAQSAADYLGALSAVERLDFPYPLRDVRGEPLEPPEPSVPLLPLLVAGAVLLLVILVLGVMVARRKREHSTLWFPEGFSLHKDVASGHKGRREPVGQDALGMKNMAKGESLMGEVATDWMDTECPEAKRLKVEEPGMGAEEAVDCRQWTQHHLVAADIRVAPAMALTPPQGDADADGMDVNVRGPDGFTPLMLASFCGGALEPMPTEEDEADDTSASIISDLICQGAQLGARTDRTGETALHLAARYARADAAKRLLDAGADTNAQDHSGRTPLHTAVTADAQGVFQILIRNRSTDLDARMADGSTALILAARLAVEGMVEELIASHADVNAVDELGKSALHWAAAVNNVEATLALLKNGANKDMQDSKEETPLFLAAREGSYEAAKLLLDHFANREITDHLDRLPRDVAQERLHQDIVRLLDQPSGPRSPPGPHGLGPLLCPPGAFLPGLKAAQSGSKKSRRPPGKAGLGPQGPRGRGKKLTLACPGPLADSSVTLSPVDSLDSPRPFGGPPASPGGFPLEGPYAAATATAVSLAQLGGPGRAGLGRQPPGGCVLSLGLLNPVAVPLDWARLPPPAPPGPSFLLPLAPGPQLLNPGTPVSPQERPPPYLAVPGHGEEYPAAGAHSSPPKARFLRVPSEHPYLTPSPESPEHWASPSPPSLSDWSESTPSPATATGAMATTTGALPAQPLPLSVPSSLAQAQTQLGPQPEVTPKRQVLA
Test [20] is described as follows: probe aEGFR binding to arrayed compounds – biochemical, biotinylated probe, 635/667 nm fluorescence, primary screen (AID 1097).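 Further: probe is a biotinylated anti-EGFR antibody binding compounds printed on slides; score combines fluorescence near 667 nm and signal to noise of each spot.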 The settings on record: small-molecule microarray, higher = more signal.

Calls of active or inactive are those of the source.

Sequence of Pro-neuregulin-1, membrane-bound isoform (Homo sapiens) (Q02297 whole entry, looked up, the tested form may be a part, canonical isoform): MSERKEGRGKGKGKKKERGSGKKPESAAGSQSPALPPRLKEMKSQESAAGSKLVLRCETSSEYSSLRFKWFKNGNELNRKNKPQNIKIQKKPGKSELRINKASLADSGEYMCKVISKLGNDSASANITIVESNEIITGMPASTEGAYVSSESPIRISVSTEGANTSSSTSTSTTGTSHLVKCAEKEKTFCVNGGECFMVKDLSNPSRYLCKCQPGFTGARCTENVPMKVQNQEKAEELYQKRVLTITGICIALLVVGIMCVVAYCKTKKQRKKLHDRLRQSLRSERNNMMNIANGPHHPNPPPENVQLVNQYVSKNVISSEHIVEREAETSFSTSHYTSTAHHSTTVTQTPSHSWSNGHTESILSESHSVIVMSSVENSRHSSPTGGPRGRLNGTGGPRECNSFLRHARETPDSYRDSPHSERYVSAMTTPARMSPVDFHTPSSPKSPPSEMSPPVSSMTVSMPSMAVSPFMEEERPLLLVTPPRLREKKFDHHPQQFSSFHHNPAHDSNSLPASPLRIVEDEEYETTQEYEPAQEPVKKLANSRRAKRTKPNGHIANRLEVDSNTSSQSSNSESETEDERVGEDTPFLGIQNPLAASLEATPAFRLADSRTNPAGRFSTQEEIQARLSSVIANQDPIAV

For `C=CCNC(=O)[C@@H]1[C@H]2C(=O)O[C@H](c3ccccc3)[C@H](c3ccccc3)N2[C@H](c2ccc(O)cc2)[C@@]12C(=O)Nc1ccc(C#CC3(O)CCCCCC3)cc12`, the composite z-score in test [1] is -0.258; in [2], 0.102; in [3], -0.1; in test [4], 0.434; in test [5], 0.469; in [6], 0.606. The composite z-score in test [7] was 0.979; in [9] it was -0.0976; in test [10] it was -0.0391; in [11], 0.994; in [15], 1.57; in [17], -0.113. Further, the values for the composite z-score in [18], in test [19] and in test [20] were 0.553, -0.0051 and -0.013, respectively. The z-score was 0.273 (inactive) in [8]; 0.154 (inactive) in [12]; 0.0674 (inactive) in test [13]; 0.0489 (inactive) in [14]; -0.447 (inactive) in test [16].

In the case of `COC(=O)C1=CC(CCCO)=CC(c2ccc(CN3CCCC3)cc2)N(Cc2sc3ccccc3c2Cl)C=C1C(=O)OC` (stereo not given), the composite z-score in [1] was found to be 0.688; in [2], 2.31; in test [3] it was 0.321; in [4], 1.31; in [5] it was 1.73; in test [6], 2.43. Further, the composite z-score in test [7] amounted to 1.32; in test [9], 1.21; in [10] it was 0.167; in test [11], 1.54; in [15], 3.3; in test [17] it was 0.91. The composite z-score in [18] came out at 0.766; in test [19] it was 1.04; in [20], 0.681. Besides, the z-score was -0.591 (inactive) in [8]; -3.34 (inactive) in [12]; -7.33 (inactive) in test [13]; -1.39 (inactive) in test [14]; -0.542 (inactive) in test [16].

As to `C[C@H]1NC(=O)C([C@@H](C)OCc2ccccc2)NC(=O)[C@@]23C(=O)N[C@@H](Cc4ccccc4)C2[C@H](C)[C@@]2(C)O[C@H]2C3/C=C/C/C=C\CNC1=O` (stereo not given in full), the composite z-score in [1] is -0.265; in [2], 0.0677; in test [3], -0.183; in [4], 0.817; in [5] it was -0.363; in test [6], -0.341. The composite z-score was 0.989 in test [7]; -0.407 in [9]; -0.0324 in test [10]; -0.242 in test [11]; 0.721 in test [15]; -0.192 in test [17]. The composite z-score was 0.797 in test [18], 0.0201 in test [19] and -0.168 in test [20]. For the same compound, the z-score in test [8] is 0.493 (inactive); in [12], 0.823 (inactive); in test [13], -0.389 (inactive); in test [14] it was 1.06 (inactive); in test [16], 0.147 (inactive).

Turning to `CCOC(=O)C1=CCC(c2cc3ccccc3[nH]2)N(S(=O)(=O)c2ccccc2[N+](=O)[O-])C1` (stereo not given), the composite z-score in test [1] was -0.191; in test [2] it was 0.0999; in test [3], -0.0481; in test [4], 0.465; in test [5], 1.37; in test [6] it was 1.48. The composite z-score in test [7] is 0.957; in test [9], 0.361; in test [10], 0.0505; in test [11], 0.659; in test [15], 3.07; in [17], -0.125. Besides, the composite z-score worked out at 0.674 in [18], 0.356 in test [19] and 0.0357 in test [20]. The z-score in test [8] was -2.98 (inactive); in [12], -0.134 (inactive); in test [13], 1.18 (inactive); in [14] it was 1.41 (inactive); in [16], -0.424 (inactive).

`COC(=O)[C@@]1(Cc2ccc(OC)cc2)[C@H]2c3cc(C(=O)N(C)C)n(Cc4ccsc4Br)c3C[C@H]2CN1C(=O)c1ccccc1`: the composite z-score is 0.254 in test [1]; -0.162 in [2]; 0.336 in test [3]; 0.752 in test [4]; 1.64 in test [5]; 1.89 in test [6]. Further, the composite z-score in test [7] is 0.856; in test [9] it was 0.45; in test [10] it was 0.239; in test [11], -0.323; in test [15], 3.41; in [17] it was 0.599. In addition, the values for the composite z-score in test [18], in test [19] and in test [20] were -0.56, 0.251 and 0.301, respectively. Further, the z-score is -0.778 (inactive) in test [8]; 1.36 (inactive) in test [12]; 1.51 (inactive) in [13]; 1.53 (inactive) in [14]; 0.126 (inactive) in test [16].
